The values that follow come from PubChem BioAssay (NCATS).

Inconclusive results are not listed. A number with no mark means an inactive call. Calls follow the shape of the dose curve; as a rule, active = well fitted curve in the direction sought with a large enough effect; inconclusive = small, poorly fitted or top-dose-only effect, or another doubt; inactive = no such curve, though single readings can be large or run the other way.
% is scaled to controls: 0 for no effect and ±100 for the full control effect.

This test is described as follows: qHTS Assay for Identifying Gametocytocidal Compounds (AID 743244).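 Also: actives lower the fluorescent signal which means gametocytes are killed.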 The conditions noted are these: P. falciparum 3D7 stage III-V gametocytes, alamarBlue, 72 h; max response: hits give low values. A digest of the protocol:
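Using 20,000 stage III–V 3D7 gametocytes per well, compounds were incubated 72 h under 37 °C/5% CO2. Viability was then assessed by 24 h alamarBlue reduction, measured fluorometrically at 525/598 nm.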
On to `CO/N=C(\C(=O)N[C@@H]1C(=O)N2C(C(=O)[O-])=C(C[n+]3ccc(N)n3CCO)CS[C@H]12)c1csc(N)n1`, for which the max response is -6.21%. In the case of `NC(=O)Oc1ccc(Cc2ccccc2)cc1`, the max response is -7.34%.

Turning to `O=C(O)/C=C/C(=O)Nc1ccc(S(=O)(=O)Nc2nccs2)cc1`, the max response was 0.278%.

Consider `OC[C@@H](O)C(O)[C@H](O)CO`, for which the max response was 3.78%. Take `CN[C@@H]1[C@@H](O)[C@@H](O[C@@H]2[C@@H](O)[C@H](OC3OC(CN)=CCC3N)[C@@H](N)C[C@H]2N)OC[C@]1(C)O` (stereo partly drawn): the max response is -3.17%. Consider `Cc1ncc(C[n+]2csc(CCO)c2C)c(N)n1`, for which the max response is 2.57%. Regarding `C[Se]CC[C@H](N)C(=O)O`, the max response is 8.55%.

As for `COc1ccccc1N1CCN(CCCC(=O)c2ccc(F)cc2)CC1`, the max response is 18%.

For `CN[C@@H]1[C@@H](O[C@H]2O[C@H](CO)[C@@H](N)[C@H](O)[C@H]2O)O[C@H]2C[C@@H](N)[C@@H](O[C@H]3[C@H](O)[C@@H](O)[C@H](N)C[C@@H]3N)O[C@@H]2[C@@H]1O`, the max response was 4.88%. As to `Cc1cc(=O)c(C(=O)N[C@@H](C(=O)N[C@@H]2C(=O)N3C(C(=O)O)=C(CSc4nnnn4C)CS[C@H]23)c2ccc(O)cc2)c[nH]1`, the max response is -4.61%. In the case of `Cc1nc(NS(=O)(=O)c2ccc(N)cc2)nc(C)c1Br`, the max response was 21.7%. Take `COc1ccc(/C=N/NC(=O)c2ccncc2)c(C(=O)O)c1OC`: the max response is 9%. As for `CCC[C@@H]1C[C@@H](C(=O)N[C@@H]([C@H]2O[C@H](SC)[C@H](O)[C@@H](O)[C@H]2O)[C@H](C)Cl)N(C)C1`, the figure is -8.48%.
